Holding throughout (test): NCI-60 one-dose screen, 48 h (100 = growth as untreated, 0 = no growth, -100 = all killed)
For one assay, the system named is NCI-H23 lung. The following applies: 10 µM unless noted.
The test system of the next assay is NCI-H226 lung. The following applies: 10 µM unless noted.
The subject of another assay is NCI-H322M lung. The following applies: 10 µM unless noted.
In a further assay the test system is HOP-62 NSCLC. The conditions noted are these: 10 µM unless noted.
The subject of the next assay is NCI-H460 lung. The following applies: 10 µM unless noted.
The next assay relates to HOP-92 NSCLC. The following applies: 10 µM unless noted.
The next assay relates to NCI-H522 lung. The following applies: 10 µM.
The test system of the next assay is 786-0 renal. The conditions noted are these: 10 µM unless noted.
The next assay has as its system COLO 205 colon. The conditions noted are these: 10 µM unless noted.
Another assay relates to DU-145 prostate. The conditions noted are these: 10 µM unless noted.
The next assay deals with K-562 leukemia. The conditions noted are these: 10 µM unless noted.
A further assay deals with MALME-3M melanoma. The conditions noted are these: 10 µM unless noted.
Another assay deals with MDA-MB-231 breast. The following applies: 10 µM unless noted.
In the next assay the test system is RXF 393 renal. The conditions noted are these: 10 µM unless noted.
A further assay has as its system SF-268 CNS. The following applies: 10 µM unless noted.
Another assay deals with SF-295 CNS. The conditions noted are these: 10 µM unless noted.
The test system of a further assay is SF-539 CNS. The conditions noted are these: 10 µM unless noted.
Another assay concerns UACC-257 melanoma. The conditions noted are these: 10 µM unless noted.
In the next assay the test system is M14 melanoma. The conditions noted are these: 10 µM unless noted.

About 83,000 compounds went through this panel and 20% of them were active in at least one assay; those are over-represented in the sample as a whole.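 Each cell line was grown in a 96-well plate and treated with one concentration of compound for 48 hours. Values below 10 were considered active.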 Unmarked numbers belong to inactive results. Calls of active or inactive are those of the source.

As to `CCOc1nc(-c2ccco2)n2nc(-c3ccco3)cc2n1`, the growth with NCI-H23 lung was 107%; in the assay on NCI-H226 lung, 92.4%; with NCI-H322M lung, 116%; in the assay with HOP-62 NSCLC, 118%; in the assay with NCI-H460 lung it was 102%; with HOP-92 NSCLC, 92%. Also, the growth in the assay with NCI-H522 lung was 99.1%; in the assay with 786-0 renal, 103%; with COLO 205 colon, 131%; in the assay with DU-145 prostate, 118%; in the assay on K-562 leukemia, 114%; with MALME-3M melanoma it was 122%. Moreover, the growth in the assay on MDA-MB-231 breast is 98%; with RXF 393 renal, 98.4%; with SF-268 CNS, 106%; in the assay with SF-295 CNS it was 98.3%; with SF-539 CNS, 89.6%; in the assay with UACC-257 melanoma, 116%. Further, the growth in the assay on M14 melanoma was 132%.
In the case of `Cn1cnc([N+](=O)[O-])c1Sc1nc(N)nc2nc[nH]c12`, the growth is 52.9% with NCI-H23 lung; 74.1% with NCI-H226 lung; 77.3% in the assay with NCI-H322M lung; 22.8% in the assay on HOP-62 NSCLC; 20.6% in the assay with NCI-H460 lung; -3.12% (active) in the assay with HOP-92 NSCLC. Moreover, the growth with NCI-H522 lung was 41.3%; in the assay with 786-0 renal it was 14.6%; in the assay with COLO 205 colon, 96.9%; with DU-145 prostate it was 25.7%; with K-562 leukemia, 4.56% (active); in the assay on MALME-3M melanoma it was 68.8%. The growth with MDA-MB-231 breast is 29.6%; in the assay on RXF 393 renal, 44.8%; in the assay on SF-268 CNS, 29%; in the assay with SF-295 CNS it was -2.69% (active); with SF-539 CNS, 16.4%; in the assay with UACC-257 melanoma, 45.3%. For the same molecule, the growth with M14 melanoma was 14.4%.
For the molecule `O=C(CNc1ccc2c(c1)C(=O)c1ccccc1C2=O)Nc1ccc2c(c1)C(=O)c1ccccc1C2=O`, the growth in the assay with NCI-H23 lung is -70.5% (active); in the assay on NCI-H226 lung, -62% (active); in the assay with NCI-H322M lung it was -95.2% (active); in the assay on HOP-62 NSCLC, -86.5% (active); in the assay on NCI-H460 lung, -71.6% (active); in the assay on HOP-92 NSCLC, -65.7% (active). Moreover, the growth was -96.2% (active) in the assay on NCI-H522 lung; -90.3% (active) in the assay on 786-0 renal; -89% (active) in the assay with COLO 205 colon; -100% (active) with DU-145 prostate; -30.2% (active) with K-562 leukemia; -81.2% (active) with MALME-3M melanoma. The growth is -27.7% (active) in the assay on MDA-MB-231 breast; -89.4% (active) with RXF 393 renal; -94.6% (active) with SF-268 CNS; -89.4% (active) in the assay on SF-295 CNS; -69.3% (active) with SF-539 CNS; -90.3% (active) with UACC-257 melanoma. In the assay on M14 melanoma, the growth was -79.3% (active).
In the case of `O=C(/C=C/c1cccc(O)c1)c1cccc(-n2cc(-c3ccccc3)[nH]c2=O)c1`, the growth with NCI-H23 lung was 14.4%; in the assay with NCI-H226 lung, 3.79% (active); with NCI-H322M lung it was 21.4%; with HOP-62 NSCLC, 16.9%; in the assay with NCI-H460 lung, 34.8%; with HOP-92 NSCLC it was 26.7%. The growth in the assay with NCI-H522 lung was -21.8% (active); in the assay with 786-0 renal, -59.7% (active); with COLO 205 colon, 83.8%; in the assay with DU-145 prostate it was -16.9% (active); with K-562 leukemia, 1.71% (active); in the assay on MALME-3M melanoma, 0.0704% (active). Moreover, the growth is -5.57% (active) in the assay on MDA-MB-231 breast; -62.4% (active) in the assay with RXF 393 renal; 7.61% (active) in the assay on SF-268 CNS; 64.8% in the assay with SF-295 CNS; -27.4% (active) in the assay with SF-539 CNS; 95.6% in the assay with UACC-257 melanoma. Further, in the assay with M14 melanoma, the growth was 64.5%.
On to `COc1ccc2[nH]c(=O)c(CNc3ccc(Nc4nccc(-c5ccc(Cl)cc5)n4)cc3)cc2c1`, for which the growth was 91.5% in the assay with NCI-H23 lung; 91.7% with NCI-H226 lung; 87.6% in the assay on NCI-H322M lung; 102% in the assay on HOP-62 NSCLC; 93.7% in the assay on NCI-H460 lung; 87.1% in the assay with HOP-92 NSCLC. Also, the growth was 83.8% in the assay with NCI-H522 lung; 98% in the assay with 786-0 renal; 100% in the assay on COLO 205 colon; 84.8% with DU-145 prostate; 68.6% in the assay with K-562 leukemia; 97.7% with MALME-3M melanoma. Moreover, the growth is 84.9% in the assay with MDA-MB-231 breast; 101% with RXF 393 renal; 71.9% with SF-268 CNS; 110% in the assay with SF-295 CNS; 104% in the assay with SF-539 CNS; 111% in the assay with M14 melanoma.
Regarding `Cc1c2oc3c(C)ccc(C(=O)OC(C)C4NC(=O)C(C(C)C)N(C)C(=O)CN(C)C(=O)C5CCCN5C(=O)C(C(C)C)NC4=O)c3nc-2c(C(=O)OC(C)C2NC(=O)C(C(C)C)N(C)C(=O)CN(C)C(=O)C3CCCN3C(=O)C(C(C)C)NC2=O)c(N)c1=O` (centres undefined), the growth is -7.25% (active) in the assay on NCI-H23 lung; -40.7% (active) with NCI-H226 lung; 1.84% (active) with NCI-H322M lung; -20.4% (active) with HOP-62 NSCLC; 5.45% (active) in the assay with NCI-H460 lung; -15.7% (active) in the assay on HOP-92 NSCLC. Moreover, the growth was -60.1% (active) in the assay with NCI-H522 lung; -11.9% (active) with 786-0 renal; -63.8% (active) with COLO 205 colon; 11.4% with DU-145 prostate; 5.53% (active) with K-562 leukemia; -37.6% (active) in the assay on MALME-3M melanoma. Further, the growth was 3.61% (active) with MDA-MB-231 breast; -78.5% (active) with RXF 393 renal; -5.9% (active) in the assay with SF-268 CNS; -9.17% (active) in the assay with SF-295 CNS; -11.4% (active) in the assay on SF-539 CNS; -55.7% (active) in the assay with M14 melanoma.
As for `CC12CCC3C(=CCc4cc(O)ccc43)C1CCC2=O` (centres undefined), the growth in the assay with NCI-H23 lung was 103%; with NCI-H226 lung, 102%; with NCI-H322M lung, 94.9%; in the assay on HOP-62 NSCLC, 99.2%; in the assay with NCI-H460 lung it was 108%; in the assay with HOP-92 NSCLC it was 99.4%. For the same molecule, the growth in the assay on NCI-H522 lung is 97%; in the assay with 786-0 renal, 105%; in the assay with COLO 205 colon, 111%; with DU-145 prostate, 115%; in the assay on K-562 leukemia, 91.5%; in the assay with MALME-3M melanoma it was 90.5%. The growth with MDA-MB-231 breast is 102%; in the assay with RXF 393 renal it was 113%; with SF-268 CNS, 106%; in the assay on SF-295 CNS it was 92%; in the assay on SF-539 CNS, 102%; with UACC-257 melanoma, 113%. The growth with M14 melanoma was 105%.
`CCc1ccc(-c2nc(SCC(=O)NC3CCCCC3)n[nH]2)cc1`: the growth in the assay with NCI-H23 lung is 55%; in the assay on NCI-H226 lung, 67.8%; in the assay with NCI-H322M lung, 78.4%; in the assay on HOP-62 NSCLC, 94.6%; in the assay with NCI-H460 lung, 90.8%; with HOP-92 NSCLC it was 67.6%. Further, the growth in the assay on NCI-H522 lung is 73.6%; in the assay on 786-0 renal, 73.4%; in the assay with COLO 205 colon, 122%; with DU-145 prostate, 102%; in the assay on K-562 leukemia, 33.3%; with MALME-3M melanoma it was 88.2%. Also, the growth in the assay with MDA-MB-231 breast is 63.3%; with SF-268 CNS, 82.6%; with SF-295 CNS it was 15.8%; with SF-539 CNS it was 92.9%; with UACC-257 melanoma it was -1.69% (active); in the assay on M14 melanoma, 77.7%.

The values are drawn from PubChem BioAssay (NCI).
